The subject of assay [1] is Wnt5a (protein binding on small-molecule microarray). In words: small molecules binding Wnt5a protein – biophysical, small-molecule microarray, 635/667 nm fluorescence, primary screen (AID 1142).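 Note: fluorescence read at 667 nm with signal to noise per printed feature.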 Particulars: 635 nm fluorescence, higher = more signal.
Assay [2] in a line: ATP-based viability of Huh7 replicon cells – cell-based, CellTiter-Glo luminescence, basal, 48 h, cytotoxicity control for HCV replication inhibitor project, primary screen (AID 1143).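 Note: Huh7 hepatoma cells carrying a hepatitis C replication reporter with no stimulus; test concentration not given here.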 Particulars: higher = more signal, called active from +8 up or from −8 down. For orientation: A replicon is a self-replicating genome or part of one, used to study replication in cells.
Assay [3] is described as follows: Pseudomonas biofilm growth suppression – PAO1 strain, BacTiter-Glo luminescence, LB-PBS, primary screen (AID 1144). Particulars: P. aeruginosa PAO1 biofilm, 12 h, higher = more signal.
The nature of assay [4]: basal CRE-LacZ reporter activity in PC12 – cell-based, unstimulated, primary screen (AID 1145). Particulars: no forskolin, luminescence, 4.5 h, higher = more signal, called active from +8 up or from −8 down.
A short description of assay [5]: forskolin-driven CRE-LacZ activity in PC12 – cell-based, CRE-LacZ reporter, forskolin-stimulated, primary screen (AID 1146).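 Note: PC12 cells with 6xCRE LacZ reporter stimulated by forskolin 10 µM; beta-galactosidase reporter signal reflecting CREB driven transcription.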 The note with it: luminescence, 4.5 h, higher = more signal, called active from +8 up or from −8 down.
For assay [6], the target named is Streptavidin (Streptomyces avidinii) (UniProt P22629). In words: compounds binding control protein streptavidin – biophysical, small-molecule microarray, 635/667 nm fluorescence, artefact control for SMM compound annotation, primary screen (AID 1147).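 Note: signal reflects streptavidin binding to arrayed compounds as a control protein.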 Particulars: higher = more signal.
Streptavidin (Streptomyces avidinii), sequence (P22629 whole entry, looked up): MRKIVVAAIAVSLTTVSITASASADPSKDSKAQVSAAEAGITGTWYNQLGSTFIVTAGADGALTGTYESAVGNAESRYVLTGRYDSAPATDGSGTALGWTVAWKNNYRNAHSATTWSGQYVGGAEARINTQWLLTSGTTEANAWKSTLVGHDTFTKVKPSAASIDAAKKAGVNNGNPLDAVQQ
A short description of assay [7]: probe aInhba binding on compound microarray – biochemical, small-molecule microarray, 635/667 nm fluorescence, primary screen (AID 1148).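 Note: score merges 667nm spot fluorescence with signal-to-noise for antibody binding to printed compounds.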 The note with it: higher = more signal.
Assay [8] concerns the target Torsin-1A (Homo sapiens) (UniProt O14656). In words: TOR1A wild-type binding on microarray – cell lysate, small-molecule microarray, lysate, 635/667 nm, primary screen (AID 1149). The note with it: COS7 hTOR1A-WT lysate, 635 nm fluorescence, higher = more signal.
For assay [9] the target is unchanged. In words: torsin A mutant lysate binding on microarrays – cell lysate, small-molecule microarray, COS7 lysate, 635/667 nm fluorescence, primary screen (AID 1150).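 Note: score pools 667 nm emission and signal to noise measuring lysate protein binding.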 The note with it: COS7 hTOR1A mutant lysate, 635 nm fluorescence, higher = more signal.
The subject of assay [10] is Sonic hedgehog protein (Shh). The assay is described as follows: Sonic hedgehog microarray binding compounds – biochemical, small-molecule microarray, 635/667 nm fluorescence, primary screen (AID 1151).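 Note: Shh protein binding to compounds spotted on small-molecule microarray slides; score combines spot fluorescence intensity with signal-to-noise across triplicate slides.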 Particulars: 635 nm fluorescence, higher = more signal.

Drawing on PubChem BioAssay, this text covers composite z-score and z-score for 13 molecules.

The source made the active and inactive calls. Unless noted, the rule behind the calls is not given here.

Torsin-1A (Homo sapiens), sequence (O14656 whole entry, looked up): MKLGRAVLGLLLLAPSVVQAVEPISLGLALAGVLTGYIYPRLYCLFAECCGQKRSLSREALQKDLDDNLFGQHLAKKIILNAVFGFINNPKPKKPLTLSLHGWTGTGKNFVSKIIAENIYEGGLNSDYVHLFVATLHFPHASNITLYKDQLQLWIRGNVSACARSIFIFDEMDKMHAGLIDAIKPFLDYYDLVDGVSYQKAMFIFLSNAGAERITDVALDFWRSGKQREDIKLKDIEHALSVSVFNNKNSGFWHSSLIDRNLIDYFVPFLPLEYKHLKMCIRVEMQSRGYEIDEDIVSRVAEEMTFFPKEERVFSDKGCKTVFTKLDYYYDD

Take `O=C(N1CCCCC1)[C@@]1(CCS(=O)(=O)c2ccccc2)COC(c2ccc(OCCCO)cc2)=N1`: the composite z-score is 1.17 in assay [1]; 1.31 in assay [6]; 0.421 in assay [7]; 1.19 with Torsin-1A (Homo sapiens) [8]; 0.496 with Torsin-1A (Homo sapiens) [9]; 0.447 in assay [10]. Besides, the z-score was -2.3 (inactive) in [2], 0.514 (inactive) in assay [3], 0.62 (inactive) in assay [4] and -0.334 (inactive) in [5].

Turning to `OCCCC1=CC(c2ccc(CN3CCCC3)cc2)N(Cc2sc3ccccc3c2Cl)CC1` (stereo not given), the composite z-score in assay [1] amounted to 0.774; in [6], 0.37; in assay [7], 0.0633; with Torsin-1A (Homo sapiens) [8], 0.598; with Torsin-1A (Homo sapiens) [9], 0.842; in assay [10], 1.46. Besides, the z-score is -2.99 (inactive) in assay [2], 0.00672 (inactive) in [3], 0.96 (inactive) in assay [4] and -0.134 (inactive) in [5].

As for `CC1=C[C@@]2(CO)C(=O)[C@]3(CO3)[C@@H]1[C@H]1[C@]2(C)C=C(CO)C(=O)[C@]12CO2`, the composite z-score in assay [1] was 0.129; in assay [6], 0.006; in assay [7], -0.103; in the assay with Torsin-1A (Homo sapiens) [8], 0.145; with Torsin-1A (Homo sapiens) [9] it was 0.171; in assay [10], 0.265. The z-score in assay [2] was -0.0354 (inactive); in assay [3], -0.108 (inactive); in assay [4], 0.314 (inactive); in assay [5], 1.51 (inactive).

For the molecule `O=C1C2C=CC(C(O)c3ccc(Br)cc3)N(Nc3ccccc3F)C2C(=O)N1c1ccccc1` (stereo not given), the composite z-score in assay [1] was -0.0758; in [6], 0.738; in assay [7] it was -0.204; with Torsin-1A (Homo sapiens) [8], -0.423; in the assay with Torsin-1A (Homo sapiens) [9] it was -0.0946; in [10], -0.481. Moreover, the z-score in assay [2] was -2.94 (inactive); in assay [3], -1.76 (inactive); in assay [4] it was -1.02 (inactive); in assay [5], -0.0733 (inactive).

In the case of `CC(C)(C)N1CC=CC23O[C@@H]4C=CCOC(=O)[C@@H]4[C@H]2C(=O)N(CCCCCCO)[C@@H]3C1=O` (stereo not given in full), the composite z-score in assay [1] is -0.373; in [6], -0.772; in assay [7] it was -0.209; in the assay with Torsin-1A (Homo sapiens) [8], -0.191; in the assay with Torsin-1A (Homo sapiens) [9] it was 0.769; in assay [10], -1.13. The z-score in [2] was 0.0926 (inactive); in assay [3], 2.06 (inactive); in assay [4], 0.475 (inactive); in [5], 0.437 (inactive).

On to `CCCCCCCCCCC(O)C1C=CC2C(=O)N(C)C(=O)C2N1Nc1ccc([N+](=O)[O-])cc1[N+](=O)[O-]` (stereo not given), for which the composite z-score in assay [1] is 0.218; in assay [6], 1.12; in [7] it was 0.211; with Torsin-1A (Homo sapiens) [8], -0.257; in the assay with Torsin-1A (Homo sapiens) [9], 0.565; in assay [10], -0.412. Moreover, the z-score in assay [2] is -0.646 (inactive); in assay [3], 0.322 (inactive); in assay [4], 0.44 (inactive); in [5], 0.932 (inactive).

`CC[C@H]1C2=C3C(CC[C@H]4C(OCc5ccc(F)cc5C(F)(F)F)OC[C@](C)([C@@H]34)N(C(=O)OC(C)(C)C)C2)C(COC)C1COC` (stereo not given in full): the composite z-score was -0.173 in [1]; -0.214 in [6]; 0.029 in assay [7]; -0.0927 with Torsin-1A (Homo sapiens) [8]; -0.0476 with Torsin-1A (Homo sapiens) [9]; -1.3 in assay [10]. Besides, the z-score in assay [2] was 0.0724 (inactive); in assay [3], 1.02 (inactive); in assay [4] it was -0.379 (inactive); in [5], 1.01 (inactive).

In the case of `COC(=O)C(CC#Cc1ccc2c(c1)[C@]1(C(=O)N2)[C@H](C(=O)N2CCN(c3ncccn3)CC2)[C@H]2C(=O)O[C@H](c3ccccc3)[C@H](c3ccccc3)N2[C@@H]1c1ccc(OCCO)cc1)C(=O)OC`, the composite z-score was determined as 0.545 in assay [1]; 0.736 in [6]; 0.109 in assay [7]; 0.393 in the assay with Torsin-1A (Homo sapiens) [8]; 0.798 with Torsin-1A (Homo sapiens) [9]; 2.23 in assay [10]. Further, the z-score in [2] was -1.02 (inactive); in [3], -0.99 (inactive); in assay [4] it was -0.671 (inactive); in assay [5], -0.772 (inactive).

With `O=C1OCC=C[C@H]2OC34C=CCN(c5ccc(Cl)cc5)C(=O)[C@H]3N(CCO)C(=O)[C@@H]4[C@@H]12` (stereo not given in full), the composite z-score was -0.649 in [1]; -1.02 in assay [6]; -0.26 in assay [7]; -0.846 with Torsin-1A (Homo sapiens) [8]; -1.84 with Torsin-1A (Homo sapiens) [9]; -0.889 in [10]. Further, the z-score in assay [2] is 0.168 (inactive); in assay [3], 3.17 (inactive); in assay [4] it was 0.601 (inactive); in assay [5] it was -0.663 (inactive).

Consider `CCOc1cc(C(O)C2C=CC3C(=O)N(c4ccccc4)C(=O)C3N2Nc2ccc(C#N)cc2)ccc1O` (stereo not given), for which the composite z-score in assay [1] is -0.162; in [6], 0.999; in [7] it was 0.288; with Torsin-1A (Homo sapiens) [8], 0.258; with Torsin-1A (Homo sapiens) [9] it was 0.115; in assay [10], -0.373. Moreover, the z-score in assay [2] is 0.423 (inactive); in assay [3], -0.485 (inactive); in assay [4] it was -0.525 (inactive); in assay [5], 0.201 (inactive).

Regarding `CC(=O)NCCCC[C@@H]1NC(=O)[C@H]2C[C@@H](C(=O)NCCCC[N+](C)(C)C)[C@@H](c3cccc(OCCO)c3)N2C1=O`, the composite z-score was 0.975 in assay [1]; -0.296 in [6]; 0.0031 in [7]; 1.07 with Torsin-1A (Homo sapiens) [8]; 2.34 with Torsin-1A (Homo sapiens) [9]; 2.18 in assay [10]. The z-score was -1.62 (inactive) in assay [2], 0.481 (inactive) in assay [3], -0.667 (inactive) in [4] and 0.451 (inactive) in assay [5].

For `O=C1O[C@H](c2ccccc2)[C@H](c2ccccc2)N2[C@H]1[C@@H](C(=O)Nc1nc3ccccc3s1)[C@]1(C(=O)Nc3ccccc31)[C@H]2c1ccc(OCCO)cc1`, the composite z-score in assay [1] is 0.433; in assay [6], 0.534; in [7], -0.113; in the assay with Torsin-1A (Homo sapiens) [8], 0.927; in the assay with Torsin-1A (Homo sapiens) [9], 1.2; in [10] it was 1.5. Also, the z-score in assay [2] was -2.91 (inactive); in assay [3] it was -0.538 (inactive); in [4], -0.0515 (inactive); in assay [5], -0.124 (inactive).

Turning to `C=CCN1C(=O)[C@@]2(CCS(=O)(=O)c3ccccc3)N=C(c3ccc(OCCCO)cc3)O[C@H]2c2ccccc21`, the composite z-score in [1] amounted to 0.889; in assay [6], 0.636; in assay [7], 0.198; in the assay with Torsin-1A (Homo sapiens) [8] it was 1.16; with Torsin-1A (Homo sapiens) [9] it was 0.426; in assay [10], 2.07. Further, the z-score is -2.49 (inactive) in [2], 0.369 (inactive) in [3], -0.0808 (inactive) in [4] and -1.28 (inactive) in assay [5].
